Data as given in paper PMC7862700, “An all-to-all approach to the identification of sequence-specific readers for epigenetic DNA modifications on cytosine”.

How the values were obtained:
Test in all cases: DAPPL (digital affinity profiling via proximity ligation, sequencing); 10 mM Tris-HCl pH 7.5, 50 mM NaCl, 1 mM DTT, 4% glycerol, room temperature, 30 min; GST-TFs on glutathione beads, 16-mer random dsDNA library, 0.1% formaldehyde crosslink after washing; high values mean tight binding
Details in all cases: protein: recombinant; tags: N-terminal GST; dsDNA, one strand shown
[1] = target: T1, FLI1 (Homo sapiens, UniProt Q01543 1-452)
T1 sequence: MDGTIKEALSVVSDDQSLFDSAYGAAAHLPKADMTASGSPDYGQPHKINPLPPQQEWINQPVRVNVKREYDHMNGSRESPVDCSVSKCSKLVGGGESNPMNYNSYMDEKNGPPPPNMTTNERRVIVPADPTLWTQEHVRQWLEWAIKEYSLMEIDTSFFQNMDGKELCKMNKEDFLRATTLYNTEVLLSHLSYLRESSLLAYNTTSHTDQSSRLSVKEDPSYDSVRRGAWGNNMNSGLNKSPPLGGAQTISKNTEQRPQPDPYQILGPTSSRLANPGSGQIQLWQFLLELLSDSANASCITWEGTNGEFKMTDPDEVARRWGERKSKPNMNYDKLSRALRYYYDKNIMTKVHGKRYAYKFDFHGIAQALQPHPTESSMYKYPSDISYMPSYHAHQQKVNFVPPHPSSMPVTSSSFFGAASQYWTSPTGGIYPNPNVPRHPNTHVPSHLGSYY
How it was run: (§1)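 Pools of DNA-barcoded human transcription factors, expressed in yeast as GST fusions on glutathione beads and combined with a tag-only sample, were incubated with 200 nmole of a 16-mer random double-stranded DNA library. Incubation took 30 min at room temperature in Tris/NaCl/DTT/glycerol buffer and was followed by washing, 0.1% formaldehyde crosslinking, proximity ligation (BsaI/T4 ligase, 1 h, 37 °C), PCR amplification and sequencing on an Illumina NextSeq500. Binding signal is the ratio of a hexamer's read frequency for a factor to its frequency for the tag-only sample.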

[2] = target: T2, ELK1 (Homo sapiens, UniProt P19419 1-428)
T2 sequence: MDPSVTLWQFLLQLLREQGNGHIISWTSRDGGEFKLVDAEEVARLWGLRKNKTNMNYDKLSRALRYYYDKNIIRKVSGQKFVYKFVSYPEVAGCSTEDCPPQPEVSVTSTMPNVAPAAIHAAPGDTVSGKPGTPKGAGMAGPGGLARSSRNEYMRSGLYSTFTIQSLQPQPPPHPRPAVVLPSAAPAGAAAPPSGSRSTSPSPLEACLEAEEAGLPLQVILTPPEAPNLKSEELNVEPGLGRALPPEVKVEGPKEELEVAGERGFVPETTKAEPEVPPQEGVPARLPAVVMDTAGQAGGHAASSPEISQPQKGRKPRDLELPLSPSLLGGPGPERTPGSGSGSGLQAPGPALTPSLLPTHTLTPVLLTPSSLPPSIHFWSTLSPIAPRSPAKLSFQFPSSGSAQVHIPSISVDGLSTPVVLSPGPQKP
How it was run: as §1

[3] = target: T3, GABPA (Homo sapiens, UniProt Q06546 1-454)
T3 sequence: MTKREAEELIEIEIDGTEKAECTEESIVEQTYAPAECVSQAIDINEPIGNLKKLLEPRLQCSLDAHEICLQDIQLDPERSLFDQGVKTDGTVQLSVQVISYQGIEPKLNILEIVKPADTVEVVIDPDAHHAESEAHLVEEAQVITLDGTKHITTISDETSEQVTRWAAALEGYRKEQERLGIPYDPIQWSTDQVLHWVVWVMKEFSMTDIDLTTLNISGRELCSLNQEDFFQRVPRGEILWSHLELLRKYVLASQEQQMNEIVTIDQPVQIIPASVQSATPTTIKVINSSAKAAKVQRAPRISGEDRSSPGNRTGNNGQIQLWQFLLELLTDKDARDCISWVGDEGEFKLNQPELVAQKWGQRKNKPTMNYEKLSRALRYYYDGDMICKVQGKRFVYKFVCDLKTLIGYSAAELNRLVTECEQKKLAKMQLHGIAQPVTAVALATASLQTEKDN
How it was run: as §1

[4] = target: T4, ERG (Homo sapiens, UniProt P11308 1-479)
T4 sequence: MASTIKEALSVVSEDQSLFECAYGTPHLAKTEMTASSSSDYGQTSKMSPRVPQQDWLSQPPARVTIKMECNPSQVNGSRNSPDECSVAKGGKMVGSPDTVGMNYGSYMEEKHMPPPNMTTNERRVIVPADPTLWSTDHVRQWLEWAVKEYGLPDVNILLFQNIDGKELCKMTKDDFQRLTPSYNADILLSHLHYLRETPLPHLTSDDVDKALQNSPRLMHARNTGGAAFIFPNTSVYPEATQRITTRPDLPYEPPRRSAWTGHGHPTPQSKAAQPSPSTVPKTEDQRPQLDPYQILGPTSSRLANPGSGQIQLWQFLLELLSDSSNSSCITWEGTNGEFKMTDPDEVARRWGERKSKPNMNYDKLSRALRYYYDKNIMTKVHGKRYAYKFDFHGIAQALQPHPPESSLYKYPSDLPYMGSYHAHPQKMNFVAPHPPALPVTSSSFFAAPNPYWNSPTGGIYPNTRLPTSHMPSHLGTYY
How it was run: as §1

[5] = target: ELF1 (Homo sapiens, UniProt P32519 1-619)
How it was run: as §1

[6] = target: T5, EHF (Homo sapiens, UniProt Q9NZC4 1-300)
T5 sequence: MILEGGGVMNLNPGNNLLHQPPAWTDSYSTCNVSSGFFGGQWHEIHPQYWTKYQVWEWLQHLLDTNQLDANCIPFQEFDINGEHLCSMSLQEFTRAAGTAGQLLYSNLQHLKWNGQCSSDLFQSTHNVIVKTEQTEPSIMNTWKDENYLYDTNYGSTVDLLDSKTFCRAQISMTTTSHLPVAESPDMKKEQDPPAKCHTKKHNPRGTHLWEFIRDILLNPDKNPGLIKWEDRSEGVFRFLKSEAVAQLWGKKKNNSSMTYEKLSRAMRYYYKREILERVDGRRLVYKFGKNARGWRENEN
How it was run: as §1

[7] = target: SPI1 (Homo sapiens, UniProt P17947 1-270)
How it was run: as §1

[8] = target: SPIB (Homo sapiens, UniProt Q01892 1-262)
How it was run: as §1

[9] = target: T6, ELK3 (Homo sapiens, UniProt P41970 1-407)
T6 sequence: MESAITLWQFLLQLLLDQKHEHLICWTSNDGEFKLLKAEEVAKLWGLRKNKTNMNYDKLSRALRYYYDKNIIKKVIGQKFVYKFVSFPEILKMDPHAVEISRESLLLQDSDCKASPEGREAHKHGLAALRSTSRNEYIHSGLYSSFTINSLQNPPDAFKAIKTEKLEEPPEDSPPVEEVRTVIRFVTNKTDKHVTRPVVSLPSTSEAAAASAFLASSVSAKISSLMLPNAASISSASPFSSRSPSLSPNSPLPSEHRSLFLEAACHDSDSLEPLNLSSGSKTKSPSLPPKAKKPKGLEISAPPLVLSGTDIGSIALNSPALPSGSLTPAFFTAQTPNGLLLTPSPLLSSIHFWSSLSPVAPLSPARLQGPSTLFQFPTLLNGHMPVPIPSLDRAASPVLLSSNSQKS
How it was run: as §1

ELF1, sequence (P32519 whole entry): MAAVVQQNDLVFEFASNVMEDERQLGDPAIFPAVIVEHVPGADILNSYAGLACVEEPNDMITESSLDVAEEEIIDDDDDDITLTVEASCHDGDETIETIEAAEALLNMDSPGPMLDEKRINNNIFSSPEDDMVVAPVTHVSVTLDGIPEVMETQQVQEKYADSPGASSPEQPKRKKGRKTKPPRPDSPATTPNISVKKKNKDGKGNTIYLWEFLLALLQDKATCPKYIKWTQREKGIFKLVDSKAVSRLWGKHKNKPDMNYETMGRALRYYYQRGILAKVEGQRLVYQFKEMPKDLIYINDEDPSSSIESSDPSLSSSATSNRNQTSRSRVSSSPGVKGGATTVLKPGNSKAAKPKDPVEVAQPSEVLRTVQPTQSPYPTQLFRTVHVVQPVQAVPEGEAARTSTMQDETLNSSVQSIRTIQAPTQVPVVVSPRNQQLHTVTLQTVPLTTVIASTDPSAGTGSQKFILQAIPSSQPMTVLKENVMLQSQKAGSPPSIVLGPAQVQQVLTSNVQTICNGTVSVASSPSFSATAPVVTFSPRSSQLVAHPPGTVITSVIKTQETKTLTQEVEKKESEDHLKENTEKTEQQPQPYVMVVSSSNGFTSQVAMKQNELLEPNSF
SPIB, sequence (Q01892 whole entry): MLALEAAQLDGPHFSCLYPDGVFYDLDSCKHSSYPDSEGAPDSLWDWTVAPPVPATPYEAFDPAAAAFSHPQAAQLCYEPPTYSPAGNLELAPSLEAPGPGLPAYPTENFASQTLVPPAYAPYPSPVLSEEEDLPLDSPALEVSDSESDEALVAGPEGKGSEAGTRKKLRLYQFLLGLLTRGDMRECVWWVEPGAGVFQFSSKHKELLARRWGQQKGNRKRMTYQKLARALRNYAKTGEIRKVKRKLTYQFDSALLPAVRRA

TATACC
binding signal [1]: 1.29 fold enrichment (6-mer frequency, TF over GST control)
binding signal [2]: 1.31 fold enrichment (6-mer frequency, TF over GST control)
binding signal [3]: 1.18 fold enrichment (6-mer frequency, TF over GST control)
binding signal [4]: 1.2 fold enrichment (6-mer frequency, TF over GST control)
binding signal [5]: 1.18 fold enrichment (6-mer frequency, TF over GST control)
binding signal [6]: 1.21 fold enrichment (6-mer frequency, TF over GST control)
binding signal [7]: 1.05 fold enrichment (6-mer frequency, TF over GST control)
binding signal [8]: 1.27 fold enrichment (6-mer frequency, TF over GST control)
binding signal [9]: 1.16 fold enrichment (6-mer frequency, TF over GST control)
